Assay results published in PubChem BioAssay AID1259415 (National Center for Advancing Translational Sciences (NCATS), 2018).
The whole screen tested about 410,000 compounds, of which about 18,000 (4.4%) were called active. Not shown: some 7% with an inconclusive outcome. What follows is part of a selection rich in actives, with near analogues and random picks from the rest. Unmarked numbers belong to inactive results. Cut-off read from the data, not from the text of the source: active = activity change below about -60%; inconclusive = no clear call, values can overlap the other calls; inactive = above about -39%.

Experiment: qHTS Assay for inhibitors of the human cytomegalovirus (HCMV)
Conditions: HFF cells, HCMV-luciferase reporter, 72 h; at 57.5 µM; stronger effect = lower value
Procedure, shortened: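 Luciferase read-out from HCMV-luciferase-infected HFFs (MOI 1 PFU/cell) 72 h post infection at 37C; compounds added after 16 h cell attachment; activity normalized between buffer-only basal and Salinomycin (10uM) inhibitor controls.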
% is set by controls: 0 for no effect and ±100 for the full control effect.

Compound | activity change, negative = inhibition
CCN(CC)S(=O)(=O)c1nnc(NC(=O)COc2ccccc2Cl)s1 | -5.69%
CCOC(=O)c1[nH]c2c(c1-c1ccccc1)C(=O)CC(c1ccc(Cl)cc1)C2 (stereo unspecified) | -60.6% (active)
Cc1ccc(C(=O)C(=S)N2CCOCC2)cc1 | 6.2%
COCCNC(=O)c1cc(-c2cccc(Cl)c2)on1 | -70.5% (active)
COc1ccccc1CN1CCC(CNC(=O)c2cnn(-c3ccccc3Cl)c2C2CCN(C(=O)OC(C)(C)C)CC2)CC1 | -7.53%
Cc1ccc2cc(CCNC(=O)c3ccc4c(c3)OCO4)c(=O)[nH]c2c1 | -60.5% (active)
CCn1c(CC(=O)Nc2ccc(C)cc2)nnc1SCC(=O)Nc1nc(C)cs1 | 28.7%
Cc1ccc(S(=O)(=O)N(CC(=O)NCc2ccco2)c2ccccc2C)cc1 | -14.7%
Cc1ccc(C(=O)Nc2ccc(C(=O)O)cc2)cc1S(=O)(=O)Nc1ccccc1 | 6.44%
O=S(=O)(c1ccc(C2CCCCC2)cc1)N1CCN(c2ccc(Cl)c(Cl)c2)CC1 | 9.35%
Cc1nonc1C1CCCN1Cc1nc(-c2ccc(F)cc2F)oc1C (stereo unspecified) | -69.4% (active)
Cc1ccc(OCCn2c(CNc3ccccc3C)nc3ccccc32)cc1 | 38%
O=C(CSc1nnc(-c2ccncc2)n1-c1ccccc1)Nc1ccc(Cl)c(Cl)c1 | -5.77%
Cn1ccnc1SCC(=O)Nc1ccc2c(c1)OCCO2 | 147%
O=C(CCc1nc(CN2CCN(S(=O)(=O)c3ccc(F)cc3)CC2)no1)N1CCCCC1 | -35.8%
O=C(CN1c2ccccc2S(=O)(=O)c2ccccc21)Nc1cccc(C(F)(F)F)c1 | 14.4%
CN(CC(=O)Nc1ccccc1C(F)(F)F)C(=O)Cc1ccccc1F | -12.2%
Cc1ccc(-n2nc(C)c3c(C)cc(=O)n(CC(=O)Nc4ccc(C(C)C)cc4)c32)cc1 | 11%
COc1cccc(-n2c(SCC(=O)c3c[nH]c4ccccc34)nc3ccccc3c2=O)c1 | -93.8% (active)

Compound | activity change, negative = inhibition
CC(=O)Nc1ccc(-c2ccnc3c2CC(C(=O)NC(C)C)O3)cc1 (stereo unspecified) | -16.6%
Cc1cccc(N2CCN(C(=O)c3ccc4c(c3)CCN4S(=O)(=O)c3ccccc3)CC2)c1C | -25.8%
COC(=O)C1=CN(c2c(C)cc(C)cc2C)C(N)=C(C#N)C1c1cccc(F)c1 (stereo unspecified) | -18.9%
CCCn1c2ccccc2c2cnn(CC(=O)NCCCOC(C)C)c(=O)c21 | -18.7%
COc1ccc(-n2c(=O)c3ccccc3n(Cc3ccccc3Cl)c2=O)cc1 | 7.59%
CCN1/C(=C/C(=S)Nc2ccccc2)Sc2ccccc21 | -90.8% (active)
Cc1ccccc1NC(=S)N(CCCN1CCOCC1)Cc1cccs1 | -30.9%
Cc1ccc(Nc2ccc3cc(S(=O)(=O)N4CCCCC4)ccc3n2)cc1F | -90.2% (active)
c1nnc2c3c4c(sc3ncn12)CCC4 | -65.9% (active)
O=C(Nc1c(C(=O)N2CCCCC2)cnn1-c1ccccc1)c1ccco1 | 22.9%
O=C(Nc1cccc(C(=O)O)c1)/C(=C\c1ccccc1)NC(=O)c1ccc(Br)o1 | 23.2%
COc1ccccc1CC(NC(C)=O)C(=O)NC1CCN(C(=O)Nc2ccccc2Cl)CC1 (stereo unspecified) | 0.54%
Cc1c(CCNC(=O)c2ccc(C(F)(F)F)cc2)sc2nc(-c3ccc(F)cc3)nn12 | 33.8%
O=C(OC1CCCCC1=O)c1cccc(S(=O)(=O)NCc2ccccc2)c1 (stereo unspecified) | -28.2%
Cc1ccccc1CN1CCC(CNC(=O)c2c(C)oc3ncnc(N4CCCCC4)c23)CC1 | -4.04%
CCOc1ccc(NC(=O)c2cc3c(=O)n(Cc4cccs4)ccc3nc2C)cc1 | -12.4%
COC(=O)c1c(NC(=O)CCCOc2ccccc2)sc2c1CCC(C)C2 (stereo unspecified) | 5.16%
COc1cccc(-c2nc(CS(=O)(=O)CC(=O)N3CCN(c4cc(C)ccc4C)CC3)c(C)o2)c1 | -75.7% (active)
CN1CCN(Cc2nc3c(c(=O)n(C)c(=O)n3C)n2Cc2cccc3ccccc23)CC1 | -10.2%

Compound | activity change, negative = inhibition
CCCCOc1ccc(C(=O)NCC(=O)OCC(=O)c2c(N)n(C)c(=O)n(C)c2=O)cc1 | -28.8%
CCc1nc(-c2cc(S(=O)(=O)N3CCN(c4ccc(OC)cc4)CC3)ccc2OC)no1 | 48.2%
Cc1nn(Cc2ccc(F)cc2)c(C)c1NC(=O)c1cc(CC(C)C)on1 | -39%
CCn1c(=O)cc(OCC(=O)Nc2cc(Cl)c(OC)cc2OC)c2ccccc21 | 0.565%
O=C(COc1ccccc1F)Nc1ccc(C(=O)OCc2cc(=O)n3nc(C4CC4)sc3n2)cc1 | 10.3%
COc1ccc(CCNC(=O)C(=O)NCc2ccccc2C)cc1OC | -36%
COc1cc(NS(=O)(=O)c2cccs2)cc(OC)c1 | 16.4%
Nc1nc(SCC(=O)NCCN2CCOCC2)nc2sc3c(c12)CCC3 | 5.31%
CCOC(=O)c1[nH]c(C)c(CCC(=O)N2CCN(c3ccccc3)CC2)c1C | -11%
CCOC(=O)c1ccc(NC(=O)Cn2cc(S(=O)(=O)Cc3ccccc3F)c3ccccc32)cc1 | 0%
CC(C)(C)OC(=O)N1CCC(c2c(C(=O)Nc3ccc4c(c3)OCO4)cnn2-c2ccccc2)CC1 | -8.71%
Cc1cc(C)n(CCC(=O)N2CCN(S(=O)(=O)c3ccc(C)c(C)c3)CC2)n1 | -15.9%
COc1ccc(OC)c(NC(=O)CSc2nc3ccccc3nc2N2CCCCC2)c1 | 19.8%
CC(C)(C)c1ccc(C(=O)Nc2ccc3c(c2)CCCN3C(=O)c2cccs2)cc1 | -80.2% (active)
COc1ccc(C(C)(O)c2nc(-c3cc(F)cc(F)c3)cs2)cc1 (stereo unspecified) | -96% (active)
CC1=C(c2ccc(C)cc2)S(=O)(=O)NC1=NCCCN1CCN(c2cc(C)ccc2C)CC1 | -96.1% (active)
CCOc1cc(/C=C(/C#N)c2ccc(Cl)cc2)cc(Cl)c1OCC(=O)O | -79.4% (active)
Cc1ccccc1NC(=O)Cn1c(=O)n(CCc2ccccc2)c(=O)c2ccccc21 | 24.5%
